This is part of a sample that, as a whole, favours compounds with a hit. Of some 83,000 tested, about 20% had one in any assay.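 Interpretation: 100, growth as untreated; towards 0, rising growth inhibition; 0, no net growth; 0 to -100, cell death. Compounds scoring below 10 were considered active.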 Unmarked numbers belong to inactive results. Active and inactive are the calls of the source.
Test system: M14 melanoma
Assay: NCI-60 one-dose screen, 48 h (100 = growth as untreated, 0 = no growth, -100 = all killed)
Settings: 10 µM unless noted
Experimental: Growth inhibition of the M14 human tumor cell line is measured as a screen for anti-cancer activity. Cells are grown in 96 well plates and exposed to the test compound for 48 hours. Compounds are tested at a single concentration, which is 10^-5 M for most compounds. The reported endpoint is percent growth (GI% or GIPRCNT), where numbers from 0 - 100% represent growth inhibition, and numbers from -100% - 0 represent cell death. For example, a value of 40 represents 60% growth inhibition. A value of 0 means no net growth occurred over the course of the experiment. A value of -40 indicates 40% of cells at the beginning of the experiment died by the end of the experiment. A value of -100 means all cells are dead at the end of the experiment.
NCI-60 Human Tumor Cell Lines Screen was performed using the standard one-dose NCI protocol, which is described in more detail at https://dtp.cancer.gov/discovery_development/nci-60/default.htm.
Compounds with GIPRCNT values below 10 were considered active. Activity score was based on GIPRCNT using the following formula: […]
Score is 0 for GIPRCNT values of 100 or above, 50 for GIPRCNT values of 0, and 100 for GIPRCNT values of -100.

| Compound | growth |
| --- | --- |
| O=C(Oc1ccc(Cl)cc1[N+](=O)[O-])Oc1ccc(Cl)cc1[N+](=O)[O-] | 109% |
| CCN(CC)c1ccc2cc(C(Nc3ccc(C)cc3)c3nnnn3C(C)(C)C)c(=O)oc2c1 (stereo not given) | 103% |
| O=C(Nc1ccc(C(=O)/C=C/c2ccc(N3CCOCC3)cc2)cc1)Nc1ccc([N+](=O)[O-])cc1 | 110% |
| O=C(CCCSc1nc(-c2ccccc2)cc(-c2ccccc2)n1)NO | 5.46% (active) |
| COc1ccc(-c2nc3ccccn3c2/C=C/C(=O)c2cc(OC)c(OC)c(OC)c2)cc1OC | 13.4% |
| COc1cc(-c2cc(-c3ccc(Nc4ncnc5cc(Cl)ccc45)cc3)nc(N3CCCCC3)n2)cc(OC)c1OC | 106% |
| COCCCNc1nc(NC(=O)c2cc(OC)cc(OC)c2)cc(-c2cccnc2)n1 | 107% |
| COc1cc(NN=C(c2ccc(O)cc2)c2ccc(O)cc2)c([N+](=O)[O-])cc1[N+](=O)[O-] | -15.9% (active) |
| Cn1cc(-c2noc(C(=O)c3cn(C)c4ncc(Br)cc34)n2)c2ccccc21 | 99.4% |
| COc1ccc(C(=O)CCC(=O)O)cc1 | 95.3% |
| CC1(C)OC2[C@@H](CNC(=O)NC(=O)NC(=O)CI)O[C@@H](n3cnc4c(NC(=O)Nc5ccccc5)ncnc43)[C@H]2O1 (stereo not given in full) | 69.4% |
| OC(c1ccc(Cl)cc1)(c1ccc(Cl)cc1)C(O)(c1ccc(Cl)cc1)c1ccc(Cl)cc1 | 35.6% |
| Cc1ccc2c(c1)/C(=N\N=C/c1cn(C(C)C)c3ccccc13)C(=O)N2 | 54% |
| COc1ccc(NC(=O)Nc2ccc(-c3cccnc3)cc2N2CCC(CO)CC2)cc1 | 63.3% |
| C[n+]1c2ccccc2nc2c(N)cc(N)cc21 | 96% |
| CCN(CCO)CCC(=O)c1ccc([N+](=O)[O-])cc1 | 106% |
| O=C1/C(=C\c2cn(CC(O)CN3CCCCC3)c3ccccc23)c2ccccc2N1c1c(Cl)cccc1Cl (stereo not given) | -81.1% (active) |
| COc1ccc(-c2cc(-c3ccc(Cl)cc3)nc(NCCCCNc3ccnc4cc(Cl)ccc34)n2)cc1 | 34.6% |
| CC(C)CCSC1=CC(=O)c2ccccc2C1=O | 68.3% |
| Cn1cc(-c2nnc(-c3cn(C)c4ncccc34)o2)c2ccccc21 | 35.5% |

| Compound | growth |
| --- | --- |
| COC(=O)c1c(C)[nH]c(/C=C2\N=C(c3ccc[nH]3)C=C2OC)c1C | -24% (active) |
| CCN(CC)c1ccc(/C=C/C=C2\NC(=O)NC2=O)cc1 | 17.7% |
| O=C1NC(=O)C(Cc2ccccc2)(Cc2ccccc2)N1 | 93.9% |
| CC(C)C1=NOC(=O)C1=Cc1cn(-c2ccccc2)nc1-c1ccccc1 | 76.2% |
| CCc1cccc(Cl)c1 | 101% |
| C#CCNC(=O)CC[C@]1(C)[C@H]2CC[C@@H]3[C@@H]([C@@](C)(O)CCC=C(C)C)CC[C@@]3(C)[C@]2(C)CC[C@H]1C(=C)C | 53.1% [100 µM] |
| CCOc1ccc(/C=C(\C#N)c2cc3ccccc3[nH]2)cc1 | 39% |
| CC1(C)C(=O)/C(=C\c2cccnc2)C[C@]2(C)[C@H]3CC[C@@H]4[C@H]5[C@H](C(=O)/C=C/c6cccnc6)CC[C@]5(C(=O)O)CC[C@@]4(C)[C@]3(C)CC[C@@H]12 | -38.4% [100 µM] (active) |
| NC1=NC(=O)NC1(c1ccccc1)c1ccccc1 | 98.6% |
| CCn1cc(-c2ccnc(NCCNS(=O)(=O)c3ccc(Br)cc3)c2)c(-c2cccc(OC)c2)n1 | 83.3% |
| Clc1ccccc1/C=N\Nc1ccccn1 | 124% |
| Cn1cc(-c2noc(-c3cn(C)c4ncc(F)cc34)n2)c2cc(Br)ccc21 | 85.7% |
| CCN(CC)CCCNCc1cc(-c2ccccc2)nc2ccccc12 | 4.63% (active) |
| CC1=C/C(=C(\c2cc(C)c(O)c(C(=O)O)c2)c2c(Cl)cccc2Cl)C=C(C(=O)O)C1=O | 97.4% |
| O=C(NCc1ccc(Cn2c(=O)sn(-c3ccccc3)c2=O)cc1)OCc1ccc2c(Br)cc(Br)c(O)c2n1 | -62.6% (active) |
| CCOC(=O)n1cc(C2=C(c3ccc(OC)c(OC)c3)COC2=O)c2ccccc21 | 54.6% |
| CCOC(=O)c1ccc2nc(-c3c(C)nn(-c4ccccc4)c3N3CCOCC3)[nH]c2c1 | 89.3% |
| CCCCCCCCCCCCNC(=S)N/N=C/c1ccccc1O | 78.1% |
| C=C(C)[C@@H]1CC[C@]2(COC(=O)c3ccccc3C(=O)O)CC[C@]3(C)[C@H](CC[C@@H]4[C@@]5(C)CC[C@H](OC(=O)c6ccccc6C(=O)O)C(C)(C)[C@@H]5CC[C@]43C)[C@@H]12 | 29.6% [100 µM] |
| CNC(=O)c1cc(Oc2cccc3nc(NC(=O)Nc4cc(C(F)(F)F)cc(C(F)(F)F)c4)ccc23)ccn1 | 35.5% |
